# In the supplement of paper PMC6897291:
# Test system: RIVA
# Experiment: growth inhibition by drug alone (1 - RLU/untreated control) (fraction); higher = stronger inhibition
# Conditions: 177Lu-lilotomab satetraxetan 0 ug/ml
# Protocol: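 RIVA (RI-1) ABC-DLBCL cells were pretreated or not for 18 h with 0.5 ug/ml 177Lu-lilotomab satetraxetan (600 MBq/mg), washed and seeded (3000 cells/well) on 384-well plates pre-printed with the Selleck Cambridge Cancer Compound library. Viability was read by RealTime-Glo luminescence on days 3-6 after seeding. Effect = 1 - RLU/mean RLU of the 48 untreated no-drug control wells per plate; Bliss score = (M-E)/(1-Fa).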
SMILES,"growth inhibition by drug alone (10 nM, time (day): 3)","growth inhibition by drug alone (10 nM, time (day): 4)","growth inhibition by drug alone (10 nM, time (day): 5)","growth inhibition by drug alone (10 nM, time (day): 6)","growth inhibition by drug alone (100 nM, time (day): 3)","growth inhibition by drug alone (100 nM, time (day): 4)","growth inhibition by drug alone (100 nM, time (day): 5)","growth inhibition by drug alone (100 nM, time (day): 6)"
CNC(=O)c1ccc(N2C(=S)N(c3ccc(C#N)c(C(F)(F)F)c3)C(=O)C2(C)C)cc1F [MDV3100 (Enzalutamide)],0.0909,0.0471,0.0315,-0.246,-0.0634,-0.143,-0.144,-0.21
CNC(=O)[C@@H](NC(=O)[C@H](CC(C)C)[C@H](O)C(=O)NO)C(C)(C)C [Marimastat],-0.274,-0.343,-0.475,-0.556,-0.508,-0.486,-0.476,-0.599
C[C@]1(c2nc3c(C(N)=O)cccc3[nH]2)CCCN1 [ABT-888 (Veliparib)],-0.145,-0.176,-0.216,-0.314,-0.198,-0.238,-0.247,-0.287
CS(=O)(=O)N1CCc2c(-c3cnc(N)nc3)nc(N3CCOCC3)nc21,0.14,0.0286,-0.0356,-0.278,0.291,0.165,0.108,0.0361
C[C@]12CC[C@@H]3c4ccc(O)cc4CC[C@H]3[C@@H]1CCC2=O [Estrone],-0.099,-0.0604,-0.112,-0.295,-0.445,-0.269,-0.323,-0.542
